# Source: PubChem BioAssay (Tox21)
# Records with an inconclusive call do not appear. Entries that show only a call come without a potency. A number with no mark means an inactive call. Active and inactive are the calls of the source. Calls follow the shape of the full dose curve.
# Assay: p53 small molecule agonists, cell-based qHTS assay with rat liver microsomes (AID 1963578)
# Conditions: HCT-116 p53RE-bla, beta-lactamase ratio, 16 h; series mostly up to 66 µM
# Excerpt: U.S. Tox21 Program National Center for Advancing Translational Sciences [NCATS] Division of Preclinical Innovation [DPI] U.S. Environmental Protection Agency [EPA] National Institutes of Environmental Health Sciences [NIEHS] National Toxicology Program [NTP] U.S. Food and Drug Administration [FDA] Tox21 Assay Overview: p53, a tumor suppressor protein, is activated following cellular insult, including DNA damage and other cellular stresses. The activation of p53 regulates cell fate by inducing DNA repair, cell cycle arrest, apoptosis, or cellular senescence. The activation of p53, therefore, is a good indicator of DNA damage and other cellular stresses. […] The activation of the reporter gene under culture conditions can be detected by fluorescence intensity. This cell line was used to screen the Tox21 10K compound library in the condition of presence of rat liver microsomes and to identify agonists that activate the p53 signaling pathway after in vitro metabolic activation (Ooka et al., Archive of Toxicology 96:1975-1987, 2022).
# Tox21 Assay Protocol Summary: The p53RE-bla cells were dispensed at 4,000cells/3ul/well in 1536-well black-clear bottom plates. After the assay plates were incubated at 37 C, 5% CO2 incubator for 5 hours, 23 nL of compounds dissolved in DMSO, positive controls or DMSO only was transferred to the assay plate. Following compound addition, 3 uL of rat liver microsomes (Molecular Toxicology, Boone, NC) at final concentration of 0.5 mg/mL and 1uL of Beta-Nicotinamide adenine dinucleotide 2-phosphate (NADPH) at final concentration of 0.5 mg/mL were transferred to the assay plate. The plates were incubated at 37 C for 16 hours. 1 uL of LiveBLAzer detection mixture was added to each well and the plates were incubated at room temperature in the dark for 2 h.
Structure (SMILES),activation,Potency
CO[C@@H]1[C@H](OC(=O)NC(=O)CCl)CC[C@]2(CO2)[C@H]1[C@@]1(C)O[C@@H]1CC=C(C)C,1.99% [at 13.6 µM],–
NC(=O)CF,–,inactive
CN(C)N,–,inactive
COC(C)(C)CCCC(C)C/C=C/C(C)=C/C(=O)OC(C)C (stereo not given),–,inactive
C1CS1,–,inactive
CCOP(=S)(OCC)Oc1ccc2c(C)c(Cl)c(=O)oc2c1,–,inactive
CCCBr,–,inactive
C=CCCl,–,inactive
O=C(O)C1C(C(=O)O)C2(Cl)C(Cl)=C(Cl)C1(Cl)C2(Cl)Cl (stereo not given),–,inactive
CCC(=O)Nc1ccc(Cl)c(Cl)c1,–,inactive
O=C(O)c1nn(Cc2ccc(Cl)cc2Cl)c2ccccc12,–,inactive
ClCC(Cl)CCl,–,inactive
Cc1ncc(CNC(=O)N(CCCl)N=O)c(N)n1,–,inactive
Cc1ccc([N+](=O)[O-])cc1,–,inactive
C[N+](C)(C)C,–,inactive
Nc1nc(=S)[nH][nH]1,–,inactive
CCCCC(CC)CO[N+](=O)[O-] (stereo not given),–,inactive
CC(C)(c1ccccc1)c1ccc(O)c(C(C)(C)c2ccccc2)c1,–,inactive
OC(Cc1ccccc1Cl)(Cn1cncn1)C1(Cl)CC1 (stereo not given),–,inactive
NC(=S)c1c(Cl)cccc1Cl,–,inactive

Structure (SMILES),activation,Potency
CCCCCBr,–,inactive
N#Cc1ccccn1,–,inactive
C#CCO,–,inactive
Cc1cc(Cl)ccc1N=CN(C)C,–,inactive
Cl/C=C\C[N+]12CN3CN(CN(C3)C1)C2,–,inactive
CC(=O)[O][Hg][c]1ccccc1,–,inactive
Nc1ccc(-c2ccccc2)cc1,–,inactive
CC(C)[N+](C)(CCC(C(N)=O)(c1ccccc1)c1ccccc1)C(C)C,–,inactive
COC(=O)c1ccccc1CS(=O)(=O)NC(=O)Nc1nc(OC)cc(OC)n1,–,inactive
N#Cc1ccc(O)cc1,–,inactive
O=P(O)(Oc1ccccc1)Oc1ccccc1,–,inactive
O=C(O)CC(O)(CC(=O)O)C(=O)O,–,inactive
CC(C)c1ccc(CO)cc1,–,inactive
N#CCCCl,–,inactive
CC(C)C1(C)N=C(c2ncccc2C(=O)O)NC1=O (stereo not given),–,inactive
C1CC2OC2CC1C1CO1 (stereo not given),–,inactive
C#CCOC(C(=O)OCCN(C)C)(c1ccccc1)c1ccccc1,–,inactive
O=C1C=CC(=O)C=C1,–,inactive
CNC,–,inactive
CC(=O)C(Cl)Cl,–,inactive
